# Screening results: PubChem, National Center for Advancing Translational Sciences (NCATS)
# Most compounds without a hit are left out; they make up all but 19% or so of the library.
# AMA1-RON2 inh – qHTS for Inhibitors of AMA1-RON; Towards Development of Antimalarial Drug Lead: Primary Screen. Plasmodium falciparum AMA1 (3D7) - RON2 peptide interaction. AlphaScreen AMA1-biotinylated RON2 peptide binding. Potency, µM (titrated, usually from 58.2 µM), for inactives: at the highest dose activity change, negative = inhibition, usual class: inhibitors. 0.2% of 360,000 active;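 also: potency is read from the fitted curve at half-maximal effect; 0% = vehicle wells and -100% = peptide control; nearly all actives have a fitted effect of over 45% in size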
#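 AMA1 (3D7) with his tag at 25 nM final met compounds first, then biotinylated RON2 peptide at 25 nM; detection used donor plus acceptor beads, 10 µg/mL apiece, read by AlphaScreen after 30 min at room temperature.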
# SARS PLpro yeast – qHTS of Yeast-based Assay for SARS-CoV PLP. S. cerevisiae expressing SARS-CoV PLpro, growth rescue. Potency, µM (highest dose often 32.9 µM), for the others: top-dose activity, positive = growth rescue, usual class: activators. 0.19% of 330,000 active; calls by dose curve; also: potency is read from the fitted curve at half-maximal effect; 0% is about no effect; nearly all actives have a fitted effect of over 55% in size
# Shiga toxin inh – A qHTS for Small Molecule Inhibitors of Shiga Toxin | inhibition, % at 38.7 µM | 9.2% of 290,000 active | Vero cells, Shiga toxin protein synthesis inhibition reporter; in the data active = inhibition mostly above about 28%, no sharp cut-off; inactive = mostly below about 43%; also: 0% is about no effect
# Pf growth 96h – Primary qHTS for delayed death inhibitors of the malarial parasite plastid, 96 hour incubation. P. falciparum luciferase reporter growth, 96 h. Potency, µM (doses to about 28.7 µM), inactives show top-dose activity change, negative = inhibition, usual class: inhibitors. 6.9% of 320,000 active. AID 504834, 2011; also: potency is read from the fitted curve at half-maximal effect; % is scaled to controls: 0 for no effect and ±100 for the full control effect
#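 Readout is luminescence from an integrated firefly luciferase in P. falciparum. Red cells, 2% hematocrit and 0.05% parasitemia final, were cultured with compound through two parasite generations (96 hours) at 37 C, 5% CO2.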
# Pf growth 48h – Primary qHTS for delayed death inhibitors of the malarial parasite plastid, 48 hour incubation; P. falciparum luciferase growth in erythrocytes, 48 h; Potency, µM (highest dose often 28.7 µM), for the others: top-dose activity change, negative = inhibition, most hits filed as inhibitors; 5.9% of 310,000 active; AID 504832, 2011; also: potency is read from the fitted curve at half-maximal effect; % is scaled to controls: 0 for no effect and ±100 for the full control effect
#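 Luminescence readout; reporter = integrated firefly luciferase in P. falciparum. RBC culture at 2% hematocrit, 0.1% parasitemia final, 37 C/5% CO2; decreased signal taken as growth inhibition.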
# CHX counter – Cycloheximide Counterscreen for Small Molecule Inhibitors of Shiga Toxin | AID 2314, 2010 | max response, % | cell reporter, cycloheximide protein synthesis inhibition counterscreen | 12% of 300,000 active; in the data active = max response mostly above about 13%, no sharp cut-off; inactive = mostly below about 14%; also: read at 38.3 µM for the half of the compounds with a filed dose; 0% is about no effect
# The depositor's hits bear a star; i = inactive; u = inconclusive; x = no result shown; [ ] = another dose, or the depositor's remark. Unless noted, calls follow the shape of the dose curve; as a rule, active = well fitted curve in the direction sought with a large enough effect; inconclusive = small, poorly fitted or top-dose-only effect, or another doubt; inactive = no such curve, though single readings can be large; an effect the other way counts as inactive or inconclusive.
SMILES,AMA1-RON2 inh,SARS PLpro yeast,Shiga toxin inh,Pf growth 96h,Pf growth 48h,CHX counter
Cn1nnc(NC(=S)NC(=O)c2cc3ccccc3o2)n1,65%,-1%,-1,u,6%,11*
Cc1nn(-c2ccccc2)c(Cl)c1C(=O)OCC(=O)NCCc1ccccc1,-6%,-5%,-10,u,-6%,-3
Cc1cc(C)cc(OCC(=O)Nc2nc(-c3ccccn3)cs2)c1,122%,0%,x,u,u,x
O=C(COC(=O)/C=C/c1ccc(S(=O)(=O)N2CCc3ccccc32)cc1)NC1CCS(=O)(=O)C1 (centres undefined),0%,1%,-11,u,u,5
Fc1cccc(Cl)c1-c1nnc2ccc3ccccc3n12,-11%,-2%,35*,-53%[5.75 µM],2%,37*
CN(C)CCN1C(=O)C(=O)/C(=C(/O)c2ccc3c(c2)OCCO3)C1c1ccccn1 (centres undefined),53%,1%,102*,55%,62%,42*
O=C(Nc1cccc(F)c1)C1CCCN(S(=O)(=O)c2cnc[nH]2)C1 (centres undefined),-6%,-1%,-7,9.3µM*,16%,-10
CN(C)C=NC(=O)c1cc(C(=O)c2ccc(Cl)cc2Cl)c[nH]1,38%,1%,28,4%,27%,16
CN(Cc1ccco1)Cc1ccc(O)c2ncccc12,x,0%,x,10µM*,u,x
Cc1cc(=O)[nH]c(SCc2csc(-c3ccccc3)n2)n1,12%,-3%,24,45%,10%,20*
CC12CCC(C(=O)CC1=O)C2(C)C (centres undefined),3%,x,x,x,x,x
COc1ccc(OC)c(S(=O)(=O)N2CCN(c3c(C)cccc3C)CC2)c1,-7%,-8%,-1,4.7µM*,u,-2
CC(C)NC(=S)n1cc(C(=O)c2cc(Cl)cc(Cl)c2O)cn1,92%,-3%,-4,38%,12%,-5
COc1ccc(-c2cc(C(=O)O)c3c(C)nn(-c4ccccn4)c3n2)cc1,14%,0%,-5,18%,24%,-2
COc1cc(OC)cc(-c2nnc(NC(=O)CCS(=O)(=O)c3ccc(C)cc3)o2)c1,77%,-8%,x,u,9%,x
CC(=O)c1sc(Nc2ccc3c(c2)OCO3)nc1C,0%,x,x,x,x,x
CC(C(=O)Nc1nccs1)c1ccc([N+](=O)[O-])cc1 (centres undefined),-11%,1%,-10,62%,u,-2
FC(F)(F)c1ccc(NCCc2ccccc2)nc1,6%,-3%,19,-25%,26%,14*
CC1CCC(C(C)C)C(OCC(O)CNC(C)(C)C)C1 (centres undefined),0%,0%,-9,5.2µM*,u,-7
O=C(Nc1ccc2c(c1)OCCO2)c1coc2ccccc2c1=O,3%,-18%,60*,i,51%,48*
COC(=O)[C@]12CCCCC=C1N(CCc1ccc(OC)c(OC)c1)C(=O)[C@H](CC(=O)NCc1cccc(C(F)(F)F)c1)C2,7%,x,x,x,x,x
NC(=O)c1ccc(NC(=O)CN2CCN(C(=O)c3ccco3)CC2)cc1,-6%,-4%,-2,2.3µM*,12%,-7
CCN1CCN(CC(=O)c2c(C)n(C)c3ccc(OC)cc23)CC1,1%,8%,-21,u,-13%,-1
CCOC(=O)C1=C(C)N=c2s/c(=C/c3ccc(OCC(=O)O)cc3)c(=O)n2C1c1ccc(OC)cc1OC (centres undefined),-3%,-6%,x,1.2µM*,0.47µM*,-1
CC(C)=C(NC(=O)c1ccccc1Br)C(=O)NCCc1nc2ccccc2[nH]1,5%,1%,2,35%,19%,-2
SMILES,AMA1-RON2 inh,SARS PLpro yeast,Shiga toxin inh,Pf growth 96h,Pf growth 48h,CHX counter
COc1ccc(N(CC(=O)NCc2cccnc2)S(=O)(=O)c2ccccc2)c(OC)c1,-8%,x,x,x,x,x
COc1ccccc1NC(=O)Cn1nc(C(F)(F)F)c2c1CCCC2,9%,-14%,3,2.1µM*,14%,-3
N#CCC(=O)Nc1ccc(C(=O)OCC(=O)NCc2ccc3c(c2)OCO3)cc1,-1%,3%,x,u,8.3µM*,x
CCc1ccc(-c2cc(C)no2)cc1S(=O)(=O)N1CCN(c2ccc(C(C)=O)cc2)CC1,0%,-4%,-5,-1%,u,-6
CCCCCCCCCCOC(=O)Cn1c(COc2ccccc2OC)[n+](C)c2ccccc21,1%,-13%,-8,u,1.7µM*,-3
Cc1ccc(C(C)C)cc1NC(=O)Nc1ccc([N+](=O)[O-])cc1,-15%,-12%,34*,3.3µM*,4.1µM*,33
O=S(=O)(c1cc(Cl)ccc1Cl)N1CCN(Cc2ccc3c(c2)OCO3)CC1,-1%,-3%,-10,10µM*,x,-3
O=C(CSc1nnc(-c2ccco2)n1Cc1ccccc1)c1ccccc1,-8%,4%,72*,u,14%,38*
Cc1[nH]c2ccc(C(=O)OC(C)C(=O)N(C)C3CCCCC3)cc2c1C (centres undefined),-29%,-1%,x,u,u,x
Cc1ccccc1CN1[C@@H](CC2CCCCC2)COCCS1(=O)=O,1%,-21%,1,0%,u,1
C/C(=N\Nc1ccccn1)c1ccc(N2CCOCC2)cc1,21%,-1%,116*,76%,178%,41*
Cc1cc(=O)n(CC(=O)NC2CC2)c2c1c(C)nn2-c1ccccc1,1%,0%,-6,17%,13%,1
COc1cccc(N2CC(C(=O)Nc3nnc(SCC(=O)c4ccccc4)s3)CC2=O)c1 (centres undefined),u,13%,-12,u,-8%,1
O=S(=O)(c1ccccc1)N1CN(c2ccc(F)cc2F)c2nc3ccccc3nc21,-14%,2%,x,x,x,x
Cc1ccc(S(=O)(=O)N(C)CC(=O)OCc2nnc(-c3ccccc3)o2)cc1,1%,-11%,33,9%,8%,8
Cc1ccc(OCC(=O)NNC(=O)c2ccco2)c(C)c1,31%,-8%,14,4%,6%,14*
CC1CCc2c(sc3nc(CSc4n[nH]c(N)n4)[nH]c(=O)c23)C1 (centres undefined),-1%,-3%,37*,3%,-2%,13
CC1CC(C(F)(F)F)n2nc(C(=O)O)cc2N1 (centres undefined),6%,-2%,-22,x,4%,-2
O=C(CSc1nnc(C2CC2)n1Cc1ccco1)NCC(F)(F)F,3%,3%,13,-9%,60%,5
COCCCn1c(SCC(=O)N2CCc3ccccc32)nnc1-c1ccco1,-6%,0%,7,12µM*,-6%,1
COc1ccc(-c2cc3nc(NCCNC(C)=O)n(C)c(=O)c3s2)c(C)c1,1%,x,x,x,x,x
